Screening data from PubChem BioAssay.
Lassa entry inh: blocks Lassa virus binding to or entry into cells; 300,000 compounds, 1.2% hits; Potency, µM (titrated, usually from 37.9 µM), for the others: at the top dose activity change, negative = inhibition, usual class: inhibitors; Lassa virus pseudotype entry inhibition, cell reporter; calls by dose curve; tested in HEK293 cells; further: potency means the concentration at half of the fitted maximal effect; nearly all actives have a fitted effect of over 50% in size
VACV Venus inh: inhibitors of vaccinia virus (Venus reporter); 330,000 compounds, 0.46% hits; Vaccinia virus Venus reporter expression, fluorescence; Potency, µM (series often up to 36.5 µM), without a hit: top-dose activity change, negative = inhibition, most hits filed as inhibitors; calls by dose curve; tested in A549 cells; further: potency means the concentration at half of the fitted maximal effect; nearly all actives have a fitted effect of over 30% in size
Vaccinia mCherry: inhibitors of vaccinia virus infection (mCherry reporter signal); Vaccinia virus mCherry reporter infection, fluorescence; 310,000 compounds, 0.63% hits; Potency, µM (doses to about 36.5 µM), for inactives: at the top dose activity change, negative = inhibition, actives largely listed as inhibitors; calls by dose curve; tested in A549 cells; further: potency means the concentration at half of the fitted maximal effect; nearly all actives have a fitted effect of over 35% in size
Marburg entry inh: blocks Marburg virus binding to or entry into cells. Marburg virus pseudotyped entry inhibition, cell reporter. Potency, µM (top dose mostly 37.8 µM), for the others: at the top dose activity change, negative = inhibition, hits mostly inhibitors. 300,000 compounds, 1.8% hits; calls by dose curve; tested in HEK293 cells; further: potency means the concentration at half of the fitted maximal effect
HCV inh: blocks hepatitis C virus. Huh7.5.1 HCVcc-Cre infection, luciferase reporter, 44 h. Potency, µM (doses to about 41.8 µM), inactives show at the highest dose activity change, negative = inhibition, most hits filed as inhibitors. 340,000 compounds, 3.4% hits; active means well fitted inhibition curve with a large enough effect; inconclusive means small, poorly fitted or top-dose-only effect, or another doubt; inactive means no such curve, though single readings can be large or run the other way; further: potency means the concentration at half of the fitted maximal effect
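1,000 cells/well; 4 h culture; + compound; + HCVcc-Cre (~0.5 moi); 44 h; luciferase substrate, RT 15 min; read 15 sec.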
HCMV antiviral: human cytomegalovirus inhibition; HFF cells, HCMV-luciferase reporter, 72 h; stronger effect = lower value; activity change, negative = inhibition, % at 57.5 µM; 410,000 compounds, 4.5% hits; AID 1259415; in the data active means activity change below about -60%; inconclusive means no clear call, values can overlap the other calls; inactive means above about -39%
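HFF cells seeded 16 h at 37C, treated with compounds, infected with luciferase-reporter HCMV at MOI 1 PFU/cell; luciferase read at 72 h post infection, normalized to buffer-only and Salinomycin controls.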
The depositor's hits bear a star; i = inactive; ? = inconclusive; / = no result shown; [ ] = another dose, or the depositor's remark. Sampled rows, rich in hits. Any-hit rate of the full collection: about 7.8%. On the % scale 0 is the no-effect control and ±100 the full control effect.

SMILES	Lassa entry inh	VACV Venus inh	Vaccinia mCherry	Marburg entry inh	HCV inh	HCMV antiviral
c1ccc(/N=C2\N=C(Nc3ccccn3)c3ccccc32)nc1	?	?	?	?	?	-98.8*
Cc1ccccc1C(=O)N1CCN(c2ncnc3c2cnn3-c2ccccc2)CC1	-14.8%	/	/	?	7.94µM*	?
O=C(NCCc1ccccc1)c1ccc(Cl)c(S(=O)(=O)N2CCCC2)c1	/	/	/	/	10µM*	/
O=C(O)Cc1c(C(=O)O)nnn1-c1ccc(Cl)cc1Cl	/	/	/	/	8.3%	-65.5*
O=C(NCc1ccccc1)C1=C[C@H](c2csc3ccccc23)C[C@H](OCCCCO)O1	/	?	-24.4%	/	-39.9%	-95.3*
O=C(N/N=C/c1cccs1)c1cccc(S(=O)(=O)Nc2ccc(Cl)cc2)c1	-5.6%	?	?	22.2%[46.1 µM]	-16.0%	-64.7*
O=C(COC(=O)c1ccc(O)cc1O)Nc1ccc2ccccc2c1	/	/	/	/	?	9.6
CCN1CCN(C(=O)c2cc(COc3ccc(F)cc3F)on2)[C@@H](C)C1=O	?	-11.6%	-11.9%	?	11.2µM*	?
COc1ccc(N2CCN(C(c3cccc(OC)c3OC)c3nnnn3C3CCCC3)CC2)cc1 (stereo not given)	2.82µM*	-28.2%	/	?	?	-21.5
COc1ccccc1-c1cc2nc(NCCc3ccc(S(N)(=O)=O)cc3)ccn2n1	/	-7.7%	i	/	/	-15.5
CNc1nc(-c2ccccn2)nnc1-c1ccccc1	?	?	?	?	?	-104.8*
CCCc1ccc(OC(C)c2nc(-c3ccc(-n4cccc4)cc3)no2)cc1 (stereo not given)	-14.6%[46.1 µM]	-13.4%	-8.4%	1.5%[46.1 µM]	/	?
COc1cccc2c1C(=O)c1c(O)c3c(c(O)c1C2=O)CC(O)(C(C)=O)CC3OC1CC(N(C)C)C(O)C(C)O1 (stereo not given)	?	425.1%	84.1%	?	0.562µM*	-98.3*
COc1ccc(-c2ccc3oc(-c4ccsc4)cc(=O)c3c2)cc1F	/	4.4%	31.3%	/	10.1%	-10.8
CCC1NC(=O)c2cc3ccccc3cc2-n2c1nc1cc(C)cc(C)c1c2=O (stereo not given)	/	-23.4%	-5.3%	/	/	-10.3
O=C(Oc1c(Cl)cc(Cl)c2cccnc12)N1CCCCC1	1.4%	/	/	0.3%	-25.0%	1.9
Cc1ccc(CNc2nc(CN3CCCCC3c3cccnc3)nc3ccccc23)o1 (stereo not given)	/	-15.9%	-0.2%	/	/	/
OC(CBr)C[n+]1cc(Br)cc2ccccc21 (stereo not given)	/	-15.4%	-25.4%	/	/	/
O=C(COC(=O)c1cc([N+](=O)[O-])ccc1N1CCOCC1)Nc1ccc(Cl)cc1	-20.1%	-18.4%	i	-12.2%	?	-29.5
COCCn1c(C)cc(C(=O)COC(=O)c2ccc(S(=O)(=O)N(C)C)cc2)c1C	-0.5%[46.1 µM]	-8.4%	-16.6%	5.0%[46.1 µM]	-2.4%	-87.6*
CCN(CC)CCN1CCn2c3c(c4cc(C)ccc42)CCCC31 (stereo not given)	?	/	/	?	8.91µM*	?
COc1ccc(C(CNC(=O)CSc2ccccc2C)N(C)C)cc1 (stereo not given)	-4.2%	-5.5%	-12.2%	-23.1%[46.1 µM]	19.6%	-4.9
CC1CCCN(c2ccc([N+](=O)[O-])cc2C(=O)c2ccccc2)C1 (stereo not given)	?	/	/	?	12.3%	-73.6*
CCCCC[C@H](O)/C=C/C1C(=O)C=C[C@H]1C/C=C\CCCC(=O)OC (stereo not given in full)	/	15.0%	-10.9%	/	?	-109.8*
COc1ccc(CCNC(=O)c2ccc(Cl)c(S(=O)(=O)N3CCCCCC3)c2)cc1	/	/	/	/	2.82µM*	-85.7*
SMILES	Lassa entry inh	VACV Venus inh	Vaccinia mCherry	Marburg entry inh	HCV inh	HCMV antiviral
Cc1cc(Cl)ccc1C(=O)C1CCCN(C2CCSCC2)C1 (stereo not given)	?	-17.0%	?	10µM*	2.0%	?
CC(=O)/C=C/n1c(=S)oc2ccccc21	?	?	-27.8%	13µM*	4.47µM*	-99.7*
O=C(O)c1cc(-c2ccccc2)nn1Cc1ccccc1	1.8%[46.1 µM]	2.2%	-8.5%	10.8%[46.1 µM]	/	-1.9
O=C(c1ccccc1)c1cc([N+](=O)[O-])ccc1N1CCOCC1	-21.2%	?	?	?	-8.2%	?
CN(C)c1nnnn1-c1ccc(Cl)cc1Cl	-3.3%	4.1%	i	-8.0%[46.1 µM]	23.1%	-25.9
CC(CN1CCNCC1)(NS(=O)(=O)c1ccccc1)c1ccccc1 (stereo not given)	-21.7%	?	/	11.2µM*	?	25.1
CCN1C(=O)CC(C(=O)Nc2ccc(OC)cc2)SC1=Nc1ccc(C)c(C)c1 (stereo not given)	-2.9%[46.1 µM]	-9.2%	-25.5%	?	/	-12.9
COC(=O)c1cc(NCc2c(F)cccc2Cl)ccc1N1CCOCC1	-35.0%	/	/	4.6%	?	67.5
N/C(=N/OC(=O)c1cccc([N+](=O)[O-])c1)c1cccc([N+](=O)[O-])c1	-1.3%	1.0%	i	?	?	38.9
Cc1ccc(-c2csc(N(CCCN3CCOCC3)C(=O)c3ccco3)n2)cc1	?	-13.7%	-23.1%	?	11.2µM*	-6.1
COc1ccc(CNC(=O)O[C@H]2CC[C@@]34CCCN3C(=O)CCC[C@H]4[C@H]2Cc2ccccc2)cc1OC	/	/	/	/	/	10.0
COC(=O)c1cc(S(=O)(=O)N2CCC(c3ccccc3)C2)c[nH]1 (stereo not given)	/	/	/	/	11.2µM*	-38.0
O=C(NC1CCN(Cc2ccccc2)C1)c1cc(COc2ccc(F)cc2F)on1 (stereo not given)	/	/	/	/	-16.7%	-102.4*
O=C1Nc2cc(C(=O)NCCN3CCCCCC3)ccc2S/C1=C\c1ccccc1	/	/	/	/	14.1µM*	-100.3*
COc1ccc(C(=O)Nc2nc3n(n2)C(c2ccc(Cl)cc2)C=C(c2ccccc2)N3)cc1OC (stereo not given)	-18.7%[46.1 µM]	-11.7%	-5.7%	?	/	-38.9
CN(CCc1ccccc1)C(=O)c1ccc(NC(=O)Cc2cccc(NC(=O)C3CCN(C(=O)CCc4ccccc4)CC3)c2)cc1	/	-29.6%	-4.1%	/	-10.3%	-26.3
Cc1cccc(-n2c(/C=C/c3ccccc3O)nc3ccccc3c2=O)c1	?	?	-23.9%	/	/	-98.2*
O=C(Nc1sc2c(c1C(=O)O)CCC2)c1cccs1	?	-25.0%	i	?	-22.3%	59.1
COc1ccc(N2CCN(c3oc(COc4ccccc4)nc3C#N)CC2)cc1	?	-15.2%	-21.9%	-9.5%	-19.2%	-17.5
CCOc1ccc(-c2ccc(/C=C3/C(=N)N4C(C)=CSC4=NC3=O)o2)c([N+](=O)[O-])c1	6.4%	-1.4%	-23.5%	?	-10.2%	72.4
Cc1ccccc1Cn1c(C)c(C(=O)N(C)Cc2ccc(F)cc2)sc1=O	/	1.0%	35.1%	/	/	-60.2*
